# From PubChem BioAssay
# Sampled rows, rich in hits. Any-hit rate of the full collection: about 8%.
# KB-V1 cytotox: KB-V1 MDR subline cytotoxicity; Potency, µM (doses to about 46.1 µM), usual class: cytotoxic; 400,000 compounds, 3.4% hits; KB-V1 MDR cells viability, CellTiter-Glo, 72 h; note: % is set by controls: 0 for no effect and ±100 for the full control effect; nearly all actives have a fitted effect of over 60% in size
#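 KB-V1 MDR subline cells in DMEM (phenol-red free, 10% FBS) exposed to compounds in qHTS concentration series for 72 h at 37 degrees C. Viability read by CellTiter-Glo luminescence; concentration-effect curves fitted after normalization and correction.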
# HT1080NT lethal: kills 2HG-producing HT-1080-NT fibrosarcoma cells. Potency, µM (titrated, usually from 46.1 µM), inactives show at the highest dose activity, negative = less viability, most hits filed as cytotoxic. 360,000 compounds, 1.6% hits. HT-1080-NT fibrosarcoma viability, CellTiter-Glo ATP luminescence, 48 h;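 note: NT is the 2HG producing partner of a matched IDH1 knockdown line; 0% = DMSO-treated cells and -100% = media-only wells without cells; nearly all actives have a fitted effect of over 55% in size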
#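 Viability of the 2HG-overproducing fibrosarcoma line after 48 hours of compound exposure at 37 degrees C was determined by luminescence with CellTiter-Glo, and concentration-effect curves were then fitted and categorized.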
# MCF10A rerep: induces DNA re-replication in MCF 10a normal breast cells. MCF 10A DNA re-replication, Hoechst nuclear intensity, 48 h. Potency, µM (series often up to 46.1 µM), for inactives: at the highest dose activity, positive = re-replication, hits mostly activators. 350,000 compounds, 2.9% hits. AID 624296; note: % of control where 0% means no effect; nearly all actives have a fitted effect of over 50% in size
# SW480 rerep: induces DNA re-replication in SW480 colon adenocarcinoma cells; SW480 DNA re-replication, Hoechst DNA content imaging, 48 h; Potency, µM (doses to about 46.1 µM), for the others: at the top dose re-replication activation, most hits filed as activators; 340,000 compounds, 1.8% hits; AID 624297; note: % of control where 0% means no effect; nearly all actives have a fitted effect of over 55% in size
#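 Image-based DNA-content assay: after two days of treatment, nuclei were labelled with the DNA dye Hoechst and imaged, and hits were compounds raising the count of nuclei showing high fluorescence intensity.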
# HT1080 IDH1KD tx: HT-1080 IDH1 knockdown cell toxicity (counter line); 360,000 compounds, 2% hits; HT-1080 IDH1 knockdown viability, ATP luminescence, 48 h; Potency, µM (highest dose often 46.1 µM), for the others: top-dose activity, negative = toxicity, most hits filed as cytotoxic;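 note: 0% = DMSO wells and -100% = cell-free medium wells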
#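 In this qHTS, HT-1080 cells depleted of IDH1 are exposed for 48 h at 37 °C to compound titrations. Toxicity is scored from CellTiter-Glo luminescence, with DMSO as full viability and medium alone as none.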
# KB-3-1 cytotox: KB-3-1 parental cell cytotoxicity. KB-3-1 viability, CellTiter-Glo ATP luminescence, 72 h. Potency, µM (highest dose often 46.1 µM), actives largely listed as cytotoxic. 400,000 compounds, 1.4% hits; note: % is set by controls: 0 for no effect and ±100 for the full control effect; nearly all actives have a fitted effect of over 60% in size
#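 Multi-concentration cytotoxicity screen in KB-3-1 cells grown in DMEM lacking phenol red with 10% FBS. After 72 h at 37 °C with compound, ATP-dependent luminescence was recorded.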
# Active calls of the source: *; i = inactive; u = inconclusive; x = no result shown; [ ] = dose if it differs, or a comment. Calls come from the whole dose curve; as a rule, active = well fitted curve in the direction sought with a large enough effect; inconclusive = small, poorly fitted or top-dose-only effect, or another doubt; inactive = no such curve, though single readings can be large; an effect the other way counts as inactive or inconclusive. Potency is the fitted concentration of half-maximal effect.
SMILES,KB-V1 cytotox,HT1080NT lethal,MCF10A rerep,SW480 rerep,HT1080 IDH1KD tx,KB-3-1 cytotox
CCOc1ccc(-c2nc3c(s2)CCc2onc(-c4ccc(OC)cc4)c2-3)cc1,i,12.0%,1.4%,-18.7%,0.0%,i
COc1ccc(NC(=O)NNC(=O)c2ccc(Cl)cc2Cl)cc1OC,i,7.2%,1.8%,-2.2%,-3.2%,i
Cc1cc(C)cc(N=Cc2ccc([N+](=O)[O-])s2)c1,u,u,20.6µM*,3.66µM*,20.6µM*,u
Cc1ccc(N2CCOCC2)c2c1C(=O)c1ccccc1C2=O,14.6µM*,-23.0%,u,9.0%,u,i
CCCCOc1ccccc1NC(=O)C=C(C)C,i,0.2%,-3.2%,-8.7%,11.1%,i
Cc1cc(C(=O)N/N=C/c2ccc(-c3cccc(Cl)c3)o2)n[nH]1,i,-14.4%,2.6%,13.8%,-1.0%,i
CCOC(=O)C1CCN(C(=O)CCc2c(C)nc3cc(-c4ccccc4)nn3c2C)CC1,i,7.3%,u,-5.1%,-0.5%,i
Cc1ccc(-n2nc3ccc(NC(=O)/C=C/c4ccco4)cc3n2)cc1,u,4.0%,11.6µM*,u,-0.3%,i
CC(Cc1cccs1)NC(=S)Nc1ccc(Cl)cc1 (stereo unspecified),i,u,20.6µM*,5.4%,u,i
CCc1cc(=O)oc2c3c(cc(OCC(=O)NCc4cccnc4)c12)OC(C)(C)CC3,u,-3.3%,-36.7%,0.7%,-3.0%,i
O=C(c1ccc(NS(=O)(=O)c2cccc3cccnc23)cc1)N1CCCCC1,i,-0.4%,0.9%,-42.3%,-5.9%,i
Cc1cc(NC(=O)CCC(=O)N(CC(=O)NCC2CCCO2)c2cccc(C)c2C)no1 (stereo unspecified),i,13.3%,u,0.2%,13.4%,i
Cc1ccccc1CS(=O)(=O)CCC(=O)NCCN1CCN(c2cccc(Cl)c2)CC1,10.3µM*,-1.0%,0.4%,-124.3%,-2.9%,i
O=S(=O)(c1ccccc1)c1ncc(C(F)(F)F)cc1Cl,i,u,6.31µM*,u,16.4µM*,i
CCN1CCN(CCCNC(=O)c2cc3sccc3n2CC)CC1,i,0.0%,4.8%,u,-0.6%,i
COc1ccc(NC(=O)CCNS(=O)(=O)c2ccc3c(c2)CCN3C(=O)C2CC2)cc1Cl,u,x,x,x,x,i
Cn1c(CC(=O)NNC(=O)c2ccccc2[N+](=O)[O-])nc2ccccc21,i,0.3%,3.8%,10.9%,12.2%,i
O=S1(=O)N=C(Nc2nc3c(s2)CCCC3)c2ccccc21,i,-18.7%,0.9%,-4.1%,-16.0%,i
Cc1ccc(CN2C(=O)[C@@H]3Cc4c([nH]c5ccccc45)C(C)(C)N3C2=O)cc1,u,x,u,-9.9%,x,u
Cc1ccc(N=C2C(=O)Nc3ccccc32)c(C)c1,i,-5.8%,6.1%,-6.4%,-0.6%,i
Cc1ccccc1C1=NC(C(F)(F)F)(C(F)(F)F)c2c(n(C)c(=O)n(C)c2=O)N1,16.4µM*,2.4%,7.5%,-7.0%,-2.2%,u
Cc1cccc2nc(CSc3nc4ccccc4o3)cn12,16.4µM*,1.8%,22.9%,4.2%,27.8%,u
CSc1nc(Sc2ccccc2Cl)c2ccccc2n1,u,u,23.1µM*,u,u,u
CCOc1ccc(Br)cc1C1=NN(C(C)=O)C(c2ccc([N+](=O)[O-])s2)O1 (stereo unspecified),i,23.1µM*,u,8.2µM*,u,u
CN(C)c1ccc(CNC(=O)C2(C)Cc3c(-c4ccc5c(c4)OCO5)ccnc3O2)cc1 (stereo unspecified),11.6µM*,u,x,x,u,7.31µM*
SMILES,KB-V1 cytotox,HT1080NT lethal,MCF10A rerep,SW480 rerep,HT1080 IDH1KD tx,KB-3-1 cytotox
CCOc1ccc(S(=O)(=O)N(CC(=O)N/N=C/c2ccc(-c3ccc([N+](=O)[O-])cc3)o2)c2ccccc2)cc1,u,13µM*,0.82µM*,20.6µM*,-23.7%[9.24 µM],u
CCc1noc(C)c1C(=O)Nc1nc2c(C)cc(C)cc2s1,u,-2.1%,u,3.3%,-2.2%,i
COc1cccc(/C=c2\s/c(=C\C(=O)C(C)(C)C)[nH]c2=O)c1,14.6µM*,-17.0%,u,u,-4.4%,u
Cc1ccc(C)c(S(=O)(=O)C(C#N)c2nc3ccccc3nc2N2CC(C)OC(C)C2)c1 (stereo unspecified),u,u,u,u,u,18.4µM*
CCc1cccc2c1NC(=O)C21N2CCCC2C(C(=O)c2ccc3ccccc3c2)C12C(=O)Nc1ccccc12 (stereo unspecified),u,-7.0%,14.5%,u,-10.1%,16.4µM*
Cc1ccc(NC(=S)N/N=C/c2ccc([N+](=O)[O-])s2)cc1,u,u,10.3µM*,6.51µM*,u,u
Cc1ccc2c(c1)N(CC(=O)NC1CCC(C)CC1)C(=O)CO2 (stereo unspecified),i,4.1%,3.2%,-4.6%,0.9%,i
NS(=O)(=O)c1ccc(NC(=O)/C=C/c2ccc3c(c2)OCO3)cc1,i,7.31µM*,18.4µM*,6.51µM*,0.731µM*,2.31µM*
O=C(NCCS(=O)(=O)NCCc1ccccc1)c1ccccc1,16.4µM*,-0.9%,0.0%,-4.6%,-4.2%,i
Cc1ccnc(NC(=O)C2CCN(S(=O)(=O)c3ccc4c(c3)CC(C)N4C(=O)C3CCC3)CC2)c1 (stereo unspecified),i,-21.2%,u,u,u,i
Nc1c(-c2ccccc2)cnn1-c1cccc(C(F)(F)F)c1,i,22.0%,2.5%,-2.7%,8.4%,i
COc1ccc(-c2nc(-c3cccc(C)c3)nc(N3CCN(C)CC3)c2C#N)cc1,4.61µM*,0.1%,u,u,-0.3%,5.8µM*
COC(=O)c1ccc(C2NC(=S)N(c3ccccc3)C(C)=C2C(=O)Nc2ccccc2OC)cc1 (stereo unspecified),i,-2.9%,9.7%,16.5%,2.2%,i
COc1cc(/C=N\NC(=O)c2ccc(Cn3nc([N+](=O)[O-])c(Cl)c3C)o2)ccc1O,i,-21.4%,2.3%,-0.2%,-25.3%,i
CN=C1c2c(-c3ccccc3)c3cc(OC)ccc3n2CCN1C,i,-27.9%,u,u,u,u
COC(=O)C1CSC(C)(C)C(=O)N1 (stereo unspecified),i,-0.4%,0.92µM*,-41.3%,7.5%,i
O=C(NCc1ccco1)c1cc(S(=O)(=O)N2CCCCC2)ccc1Cl,i,4.9%,0.1%,4.8%,2.9%,i
Cc1sc2nc(SCC(=O)C(C)(C)C)n(Cc3ccco3)c(=O)c2c1C,2.59µM*,7.08µM*,5.8µM*,5.8µM*,6.31µM*,u
Oc1ccc(-c2cnc(-c3ccc(O)cc3)nc2)cc1,i,u,u,0.7%,0.206µM*,u
